This is an account of results in paper PMC4081100, “A DNA-binding-site landscape and regulatory network analysis for NAC transcription factors in Arabidopsis thaliana”.

Holding throughout (assay): universal protein binding microarray (PBM); transcription factors of Arabidopsis thaliana; high values mean tight binding
Assay [1] deals with T1, GST-ANAC092(1-176) (Arabidopsis thaliana, UniProt Q9FKA0 1-176).
T1 sequence: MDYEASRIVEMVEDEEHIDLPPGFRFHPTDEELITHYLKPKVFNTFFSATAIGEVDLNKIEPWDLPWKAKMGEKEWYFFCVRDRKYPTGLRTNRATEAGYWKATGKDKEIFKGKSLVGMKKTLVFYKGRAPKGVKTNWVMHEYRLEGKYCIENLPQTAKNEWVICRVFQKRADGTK
The note with it: protein: recombinant; tags: GST; chain copies: 2; dsDNA, one strand shown. In a few lines: (§1)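 Binding is expressed as the normalised enrichment score (E-score). Proteins carrying a GST tag, whether NAC-domain, full-length or DNA-binding-domain forms, were induced in cells, and zinc acetate was added for zinc-finger proteins. After purification on glutathione–Sepharose 4B and quantification by A280 or anti-GST western blot, each was applied in duplicate at 200 to 500 nM final to custom all-10-mer Agilent 4 × 180K arrays made double-stranded by primer extension. Gapped and ungapped 8-mers were scored.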

Assay [2] has as its target T2, GST-ANAC019 NAC domain (Arabidopsis thaliana, UniProt Q9C932 14-162).
T2 sequence: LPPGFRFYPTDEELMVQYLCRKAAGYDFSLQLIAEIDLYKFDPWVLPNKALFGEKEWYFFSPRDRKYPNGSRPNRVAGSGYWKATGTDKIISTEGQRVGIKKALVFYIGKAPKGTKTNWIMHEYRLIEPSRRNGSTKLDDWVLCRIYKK
To be noted: protein: recombinant; tags: GST; chain copies: 2; dsDNA, one strand shown. The gist of the method: as §1

Assay [3] addresses T3, GST-ATAF1 NAC domain (Arabidopsis thaliana, UniProt Q39013 7-158).
T3 sequence: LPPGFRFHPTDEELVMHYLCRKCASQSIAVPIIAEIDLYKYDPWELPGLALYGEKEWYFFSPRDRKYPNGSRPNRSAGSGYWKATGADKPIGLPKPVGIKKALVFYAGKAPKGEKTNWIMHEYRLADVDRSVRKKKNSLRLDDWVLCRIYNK
The note with it: protein: recombinant; tags: GST; chain copies: 2; dsDNA, one strand shown. The gist of the method:
as §1

Assay [4] concerns the target T4, GST-ANAC092(1-285) full length (Arabidopsis thaliana, UniProt Q9FKA0 1-285).
T4 sequence: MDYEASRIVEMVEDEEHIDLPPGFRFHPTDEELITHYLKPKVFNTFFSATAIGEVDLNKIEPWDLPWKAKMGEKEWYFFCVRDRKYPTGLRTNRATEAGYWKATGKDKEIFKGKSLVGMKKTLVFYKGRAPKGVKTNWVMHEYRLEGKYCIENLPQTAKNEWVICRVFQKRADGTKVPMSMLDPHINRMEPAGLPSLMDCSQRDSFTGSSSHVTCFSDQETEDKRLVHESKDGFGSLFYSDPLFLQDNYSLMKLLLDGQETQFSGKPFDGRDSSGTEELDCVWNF
The note with it: protein: recombinant; tags: GST; chain copies: 2; dsDNA, one strand shown. In a few lines: as §1

Assay [5] addresses T5, GST-NAP(1-166) (Arabidopsis thaliana, UniProt O49255 1-166).
T5 sequence: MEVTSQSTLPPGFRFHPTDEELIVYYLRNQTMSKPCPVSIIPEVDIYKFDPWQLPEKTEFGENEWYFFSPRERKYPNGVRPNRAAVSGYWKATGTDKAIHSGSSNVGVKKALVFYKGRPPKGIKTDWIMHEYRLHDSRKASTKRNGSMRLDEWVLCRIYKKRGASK
The note with it: protein: recombinant; tags: GST; chain copies: 2; dsDNA, one strand shown. The gist of the method: as §1

Assay [6] has as its target T6, GST-NST2(1-184) (Arabidopsis thaliana, UniProt Q9M274 1-184).
T6 sequence: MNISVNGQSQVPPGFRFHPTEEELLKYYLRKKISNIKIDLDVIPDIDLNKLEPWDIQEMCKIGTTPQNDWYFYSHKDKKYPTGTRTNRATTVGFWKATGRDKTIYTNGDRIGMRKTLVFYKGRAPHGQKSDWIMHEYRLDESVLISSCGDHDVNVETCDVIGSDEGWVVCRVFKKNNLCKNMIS
To be noted: protein: recombinant; tags: GST; chain copies: 2; dsDNA, one strand shown. The gist of the method:
as §1

Assay [7] has as its target T7, GST-SND1(1-203) (Arabidopsis thaliana, UniProt Q9LPI7 1-203).
T7 sequence: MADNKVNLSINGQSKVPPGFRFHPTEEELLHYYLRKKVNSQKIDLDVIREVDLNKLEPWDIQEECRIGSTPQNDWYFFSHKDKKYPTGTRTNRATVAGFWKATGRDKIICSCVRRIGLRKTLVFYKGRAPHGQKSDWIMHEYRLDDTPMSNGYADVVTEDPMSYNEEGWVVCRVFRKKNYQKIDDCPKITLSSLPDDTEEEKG
The note with it: protein: recombinant; tags: GST; chain copies: 2; dsDNA, one strand shown. The gist of the method:
as §1

For assay [8], the target named is T8, GST-VND3 NAC domain (Arabidopsis thaliana, UniProt Q9FH59 12-162).
T8 sequence: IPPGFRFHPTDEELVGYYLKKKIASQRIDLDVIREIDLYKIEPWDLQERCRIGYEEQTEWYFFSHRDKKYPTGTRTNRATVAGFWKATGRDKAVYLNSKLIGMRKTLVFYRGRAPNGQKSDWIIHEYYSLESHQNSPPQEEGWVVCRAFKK
The note with it: protein: recombinant; tags: GST; chain copies: 2; dsDNA, one strand shown. The gist of the method: as §1

In assay [9] the target is T9, GST-VND7 NAC domain (Arabidopsis thaliana, UniProt Q9C8W9 9-158).
T9 sequence: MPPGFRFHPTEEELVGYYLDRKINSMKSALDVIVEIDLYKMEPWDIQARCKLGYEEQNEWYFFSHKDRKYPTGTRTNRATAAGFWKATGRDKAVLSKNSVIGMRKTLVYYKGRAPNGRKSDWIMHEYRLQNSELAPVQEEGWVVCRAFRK
To be noted: protein: recombinant; tags: GST; chain copies: 2; dsDNA, one strand shown. The gist of the method:
as §1

The target in assay [10] is GST-WRKY1(266-371) (Arabidopsis thaliana, UniProt Q9SI37 266-371). The note with it: protein: recombinant; tags: GST; dsDNA, one strand shown. The gist of the method: as §1
Chain of GST-WRKY1(266-371) (Q9SI37 266-371): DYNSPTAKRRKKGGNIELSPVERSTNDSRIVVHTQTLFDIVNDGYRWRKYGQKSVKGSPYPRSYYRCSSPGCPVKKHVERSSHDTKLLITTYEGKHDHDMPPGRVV
Assay [11] deals with GST-NTL6(1-168) (Arabidopsis thaliana, UniProt Q9SCK6 1-168). To be noted: protein: recombinant; tags: GST; chain copies: 2; dsDNA, one strand shown. The gist of the method: as §1
Chain of GST-NTL6(1-168) (Q9SCK6 1-168): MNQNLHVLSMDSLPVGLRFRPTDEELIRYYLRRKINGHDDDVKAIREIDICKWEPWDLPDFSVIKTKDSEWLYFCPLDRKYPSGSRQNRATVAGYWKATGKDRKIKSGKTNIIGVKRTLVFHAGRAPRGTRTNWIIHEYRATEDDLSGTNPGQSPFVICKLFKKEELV
In assay [12] the target is T10, GST-ANAC055(1-171) (Arabidopsis thaliana, UniProt Q9LDY8 1-171).
T10 sequence: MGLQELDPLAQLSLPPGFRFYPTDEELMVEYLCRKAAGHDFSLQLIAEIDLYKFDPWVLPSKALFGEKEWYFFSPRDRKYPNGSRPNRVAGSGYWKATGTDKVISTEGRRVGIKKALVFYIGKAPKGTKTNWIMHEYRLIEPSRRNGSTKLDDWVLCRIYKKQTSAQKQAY
To be noted: protein: recombinant; tags: GST; chain copies: 2; dsDNA, one strand shown. The gist of the method:
as §1

Assay [13] addresses T11, GST-NTL8 NAC domain (Arabidopsis thaliana, UniProt Q9XIN7 14-156).
T11 sequence: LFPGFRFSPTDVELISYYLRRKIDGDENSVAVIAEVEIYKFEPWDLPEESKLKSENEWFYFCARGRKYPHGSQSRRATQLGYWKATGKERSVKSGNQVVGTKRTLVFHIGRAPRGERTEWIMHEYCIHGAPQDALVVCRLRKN
The note with it: protein: recombinant; tags: GST; chain copies: 2; dsDNA, one strand shown. In a few lines:
as §1

Turning to GACGCAAA, the binding signal in assay [1] was found to be 0.382 E-score; in assay [2] it was 0.0555 E-score; in assay [3], 0.0741 E-score; in [4], 0.411 E-score; in assay [5], 0.233 E-score; in [6], 0.123 E-score. In addition, the binding signal came to 0.289 E-score in assay [7], 0.135 E-score in assay [8], 0.099 E-score in assay [9] and 0.117 E-score in assay [10].

As for GTGACGTA, the binding signal in assay [1] came to 0.447 E-score; in assay [11], 0.0989 E-score; in assay [2] it was 0.375 E-score; in [12], 0.36 E-score; in [3] it was 0.39 E-score; in [4], 0.452 E-score. Besides, the binding signal in assay [5] came to 0.417 E-score; in assay [6], 0.311 E-score; in assay [7], 0.467 E-score; in [8], 0.365 E-score; in assay [9], 0.413 E-score.

Regarding AACTTGAC, the binding signal in assay [1] worked out at 0.0775 E-score; in [12], 0.105 E-score; in assay [3] it was 0.0699 E-score; in assay [4] it was 0.088 E-score; in assay [6], 0.173 E-score; in [7], 0.136 E-score. Moreover, the binding signal in assay [8] was 0.152 E-score; in [9], 0.0683 E-score; in [10], 0.425 E-score.

For ACACGATA, the binding signal came to 0.38 E-score in [1]; 0.127 E-score in assay [11]; 0.324 E-score in assay [2]; 0.261 E-score in [12]; 0.267 E-score in assay [3]; 0.417 E-score in assay [4]. Also, the binding signal in assay [5] was 0.183 E-score; in assay [6], 0.27 E-score; in assay [7], 0.266 E-score; in assay [8] it was 0.273 E-score; in [9] it was 0.248 E-score.

As to GACTTTTA, the binding signal in assay [2] is 0.0971 E-score; in assay [12] it was 0.051 E-score; in assay [3] it was 0.17 E-score; in assay [4], 0.141 E-score; in assay [7] it was 0.0841 E-score; in assay [8], 0.0985 E-score. The binding signal in assay [9] is 0.149 E-score; in [10], 0.414 E-score.

With ACACTCAA, the binding signal in assay [1] came to 0.425 E-score; in [2], 0.116 E-score; in [12], 0.174 E-score; in [3] it was 0.17 E-score; in assay [4] it was 0.448 E-score; in [5], 0.07 E-score. The binding signal was determined as 0.184 E-score in [6]; 0.0774 E-score in assay [13]; 0.264 E-score in assay [7]; 0.092 E-score in assay [8]; 0.185 E-score in [9]; 0.133 E-score in assay [10].

On to ATACGTAT, for which the binding signal stood at 0.156 E-score in [1]; 0.12 E-score in assay [11]; 0.281 E-score in assay [2]; 0.379 E-score in assay [12]; 0.231 E-score in assay [3]; 0.37 E-score in [4]. Also, the binding signal is 0.445 E-score in assay [5]; 0.186 E-score in assay [6]; 0.211 E-score in assay [7]; 0.347 E-score in assay [8]; 0.293 E-score in assay [9].
